Whole data set: some 59,000 sequences, median the read-out near -0.00055, cut for the lowest 2% near -2. This excerpt belongs to a sample that is enriched for the lowest values.
Assay: Identification of proteins required for the processing of the EWS-FLI1 nascent transcript;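 also: robust z of luciferase light less the median z of siRNAs with the same seed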
Settings: TC32 Ewing sarcoma NR0B1-luc vs CMV-luc (EWS-FLI1 target promoter against control promoter), 48 h; screened at 20 nM (by protocol)
Description: Ewing sarcoma (ES) cells depend on the EWS-FLI1 fusion transcription factor for cell survival. Using an assay of EWS-FLI1 activity and genome-wide siRNA screening we have identified proteins required for the processing of the EWS-FLI1 nascent transcript. Parallel genome-wide siRNA-mediated RNAi screens were conducted in Ewing sarcoma TC32 cell lines expressing a luciferase (luc) reporter protein driven by either the promoter of the EWS-FLI1 target gene NR0B1 (TC32-NR0B1-luc) or the CMV promoter (TC32-CMV-luc). Luciferase activity was assessed 48 hours post siRNA-transfection.
Twenty microl of serum-free media containing Lipofectamine RNAiMax (0.05 microl) was added to wells containing siRNA (0.8 pmol). Lipid and siRNA were allowed to complex for 45 min at ambient temperature before addition of 600 cells in RPMI-1640, 20% FBS to yield final transfection mixtures containing 20 nM siRNA in RPMI-1640, 10% FBS. Luciferase expression was measured using OneGlo (Promega, Madison, WI). The genome-wide screening campaign was conducted using Ambion's human genome library version 4.1 (Ambion, Austin TX). This library targets approximately 21000 human genes, three siRNAs per gene. Each siRNA is arrayed in an individual well of a 384-well plate. Parallel transfections were conducted in TC32-NR0B1-luc and TC32-CMV-luc cell lines and luciferase expression (OneGlo, Promega) was assayed 48 h later on a PerkinElmer Envision 2104 Multilabel plate reader (PerkinElmer, Waltham, MA). Qiagen's AllStars Negative control was incorporated on all screening plates for normalization (16 wells per plate). Qiagen, Germantown, MDsiGL4 was incorporated as a positive transfection control (16 wells per plate) on all plates. […] The raw luciferase data for the NR0B1- and CMV-luc screens were normalized and z-score-MAD transformed using standard methods (Chung et al., 2008). The miRNA-like seed sequence of every siRNA was determined and the median z-score for all siRNA sequences with the same seed sequence was calculated. This z-score was subtracted from the z-score associated with each siRNA with that seed sequence to generate a seed-adjusted z-score value (Z) that was used when the results for the three siRNAs corresponding to each gene were compared (Marine et al., 2012)

Row | Sequence | seed-corrected z-score
1 | UGCGUGAACCUCUUGAACA against TNFAIP2 | 0.027
2 | AAGGUGUUCACGUAGGCUG against CLN3 | -2.78
3 | UUUGAUACAGUAUCUACAG against DVL1 | 0.326
4 | UUGCUAAACAGGGCCUUGC against MCRS1 | 1.49
5 | AAGAUAGUCAAGCAUGUGC against ELMO3 | 0.733
6 | AUUCUCGUCAGUGAGCUCC against POLR2C | -0.262
7 | UCUGGUUCUUGUUGGGUAG against ECEL1 | -2.81
8 | UUGGUUGGAACUACUUACG against STARD9 | -3.22
9 | UACUAACUUUUCGAUGUCC against MX2 | 0.257
10 | AAACGAAAAAUGAACACUC against POU3F1 | 0.371
11 | UUCUGAAACAAGCCCUUGC against CCDC103 | -2.08
12 | UGACGAAAUAGUAGAAGUG against MOB3A | -0.387
13 | UACUGAGUAGUAGUUGGGC against DISP3 | -2.25
14 | AUGCUUAUAAUGACCACCA against SLC51B | -2.22
15 | UUCCAAGACAGAAAUGAGG against DNHD1 | 0.456
16 | UUGAUCACCACUUCGGAGC against CHRM1 | -0.914
17 | AUAGUAAUCAUCCAGAGCA against ARHGEF35 | -0.685
18 | UUCUCGAUCAAGAGCAUCC against SPEF2 | -12.2
19 | UCCUUGUCGAAAGAAGUGC against RMND5A | -3.27
20 | AGUUUAGCUAUGACAAUGG against C2orf66 | 0.917
21 | UAGGAUCCAGGGUUAGUUU against RPL18 | -2.17
22 | UGUAGAAUGAUCACCAACC against PCNX4 | 0.471
23 | UUCGGAACCGGAGAUCCCA against RIPK4 | -0.395

Row | Sequence | seed-corrected z-score
24 | UCCGUUAUAAACAAACAGG against ITGA11 | -0.259
25 | AUCCGAACCAGGUAGACAC against PRTG | 0.374
26 | UUAGUAGUGACAUUUCGGG against MRE11A | -0.0144
27 | UUGUUUGCAGGAAGGGAGG against LOC643770 | -0.34
28 | AAAGUAGGACGAGAUGCCG against DDX51 | 1.06
29 | AAUGCAACCACAGCUAUCC against THNSL1 | 0.294
30 | AUCGGUAGCAGUGAACAUG against LPP | -0.942
31 | UUUCAGCUGCGCUCGGUUC against GOLGA6L2 | -3.72
32 | UUCGUAAUAAAGGAUCCAG against NF1 | 0.124
33 | UCUAUGUCUCAGGUACUGC against CCDC15 | 0.12
34 | UUAAUUGCUAUGUUGUUGG against NFS1 | -0.476
35 | UGACUGACAACUUCUGGAU against PAK6 | -0.344
36 | AAAAGACAUACAUGAAGAC against GJB1 | -0.779
37 | UCUUGGUACUGGAUGCAGC against LOC645166 | 1.33
38 | GUUGGUAACAGGGUCAUUU against RXRG | -0.41
39 | UUGGUAGUAGAUCAUAUGC against STXBP3 | -0.0771
40 | UUGCUUAUUCUCUCUCACG against CAAP1 | -3.02
41 | UUGGAACAUAUUGGGAUCG against DDN | -0.0544
42 | UGACCUGUAGCGUUGCAGC against EFCC1 | -0.581
43 | UUAUUGGUUGUGACUUUCC against TSLP | 0.686
44 | UCAGAAAUGACCUUGUUGC against LOC729187 | 1.39
45 | UCUCUUUAUGCAGCUGACA against LTF | -2.1
46 | UACUGAAGUAGUUAGGAUC against INO80C | 1.43

Row | Sequence | seed-corrected z-score
47 | UUGUAGACGAGCUGGAUGC against ADAMTSL5 | -0.759
48 | UAAUUGUGACACUUGUUCC against TSLP | -1.67
49 | UAUGCAGUCUGGGUAACCC against C10orf11 | 0.746
50 | AACGAAAUAAAAGCUGUCC against CFAP69 | -0.411
51 | UCCCGUACCAAGGGUAGCU against FAM78B | 0.456
52 | AUUCGAAGUAGUUGUAGCC against FRY | 0.623
53 | UUACUUCAAAACGGUAUCC against ASB17 | -9.19
54 | UGGUGAUUCAGAUAGCUGG against ARHGAP11A | -0.84
55 | UAUAAGUCUGGGAUAUCUG against CATSPERD | -0.549
56 | UGACGUACCUAUCCACUGC against MC5R | -0.731
57 | UUUAGGAACCUUGACUAGC against GTF2F2 | 0.153
58 | UAUAGUAAUCAGCUAGUGG against MED6 | -3.7
59 | UUUACGAUAAUCAACCUUC against BCO1 | 0.641
60 | UUACUAGUAAUGGACCCGC against YTHDF2 | 1.05
61 | AUACUUGACAUCACCAACC against CDKL2 | -0.981
62 | UCAAAGUCGAUUUCAAUCU against BRD4 | -2.4
63 | UAUGCGGACCAAGUUGUCU against TMEM72 | 0.195
64 | UGCAGUUUGACGGUGCCUC against TMEM204 | -0.467
65 | UUCAAAGUAUCGUUCUUUC against PANX3 | 1.35
66 | UAUCUUUAAAGUGUAUCUA against FAM230B | 0.596
67 | AUGCUUAUAGUUGUUCUUC against POU1F1 | -2.19
68 | UAUACGUAAUGAAAGUUUC against SNX7 | 0.211
69 | UAAGGUAAUGAUUACCACC against RBKS | -0.288

Row | Sequence | seed-corrected z-score
70 | UUCGUGAUCAUCUUCUCAC against PHYH | 0.854
71 | AAUCUCACAACAGUUAUGG against MTMR8 | 0.0648
72 | UUGUUAAUCUGGUCAAUUG against GRM8 | 0.169
73 | UCGUCUUCGCUUUAUAUCC against EFR3A | -3.4
74 | AGCUUGGAGAGUUUAGCCC against SLC46A1 | 0.256
75 | UUAAAUUCUUGGAAGUAGA against SCNN1B | 0.779
76 | UGAGUAGAUGAUCUUGUCG against GNA11 | 0.913
77 | UCCAGGUCAAGGGUAACGG against KIF7 | -0.853
78 | UUCGGGAAAGUAGUCAUGA against NSFL1C | 0.0545
79 | UCUAUAUCUCCGUAAUUCC against TRRAP | -2.5
80 | AUUGGAGCAAGACUUUUAG against BDKRB1 | -0.291
81 | UUGGGUUCGAUAUCUGCUU against CALML4 | 0.413
82 | UUACGAAUGGGCAAAAUUG against ZCWPW1 | -0.169
83 | UAGUGGAUGUCAAACGAGG against CTSD | 0.501
84 | UUCAUGUCCAGGAUAUCCC against OBFC1 | -0.538
85 | AAAGUAGCAUCGUCUGUCU against GSC | 0.704
86 | UCUGCUGAUAGCAAUGGGC against ZNF512B | -2.13
87 | UAUGUGGUUAGUCCGUGUG against GTF3C1 | 0.362
88 | UGCGGAUACAGAUCACUCC against WDR87 | -2.28
89 | UGUCAUGCAAUAAGAAUCU against NLGN4Y | 0.297
90 | UCUGGUUCUUGUGCUCUUC against INO80B | -2.05
91 | AUAGGAGAUCGCAUCGCCC against CACFD1 | -0.00387
92 | UUCGUGAAAGGAUCUGCUG against FRMD4B | -0.649

Row | Sequence | seed-corrected z-score
93 | AGUGUGACAAGAACGUGCC against MYL6P5 | -0.946
94 | UCACGUUUAUUCUGAAUCC against NDC1 | -1.1
95 | AACUCAUUCCCUUCUUUCC against ZMAT3 | -0.582
96 | UCAUUCACUAUCACUUGUC against ZNF35 | -1.13
97 | UUACGUAUGCACCAUUUGC against SLC35D1 | 0.196
98 | UUUAUGCUGAGUCCCAUAG against APBB1IP | -2.98
99 | ACUCUUUUUAAGGUGCUUC against DTX1 | -3.91
100 | UUCUCGUGCACUGUCAAAG against SMU1 | -3.77
101 | UUUCGAUCUCUGUUAAGCC against C2orf40 | 0.448
102 | UCUGUGUAGCUCGGACACC against OR7E24 | -0.966
103 | AGAUCUAUUACUUCCAGGG against LRRC34 | -3.45
104 | ACUGGAAUAAGACCGGCUG against EMCN | -0.0798
105 | UUUCACUCCACUGAAGUAC against CDKL1 | -0.736
106 | UUAUGGAAUGUCGUUUUCC against FAM228A | 0.0891
107 | UCAGGAACACCGAGUACUC against S100A5 | -0.776
108 | UUUCUCAUCACUAGAAGUC against PPIH | -0.684
109 | UAGAGGAUAAUGUUCUCGG against ABHD17C | -12.1
110 | UGAGAAUUAUGAUCACUGC against SLC7A1 | -0.0797
111 | UACGUAGUCGUCAUCAUCU against FAM83G | -0.453
112 | UAUGGGACAUCCUAAUCAC against KIAA0586 | -0.187
113 | UCUGUAUCAAUGAUUAAAC against ICE2 | 0.6
114 | UGUUGUCGCAGUGAGGAGC against KIAA0141 | -2
115 | UGUAGUACGCUCUUGUUCU against GOLGA8EP | -0.41

Row | Sequence | seed-corrected z-score
116 | UACAGGUAGGAGUUGUCCU against PRKACG | 0.0436
117 | UUAGCUCCAAGUCUUGCAG against HDLBP | 0.263
118 | UUCGAAAUGCCUGAUAGCC against P3H2 | 0.287
119 | UUCGUUAUCUAUUUCCACC against CASC5 | -1.38
120 | AGAUCUACUACAGCCGUUC against RARS2 | 0.391
121 | UCUAGGCUCAGCAAUGACU against CD19 | 0.138
122 | UAUCUGUGCAGUUAAGAUG against LOC401220 | -0.155
123 | UAUAGGCCUUCUACAUUGC against ROM1 | 1.12
124 | AAAUCAUAAACCAUCUUUG against OR2L2 | 1.05
125 | UAGUUGGUUAAAUUGGACC against TEKT3 | -0.0576
126 | ACUAAUACUAAAUUCAACC against CSDE1 | 1.52
127 | UUGGAUACAAAGGAACAAC against DHX32 | -0.291
128 | UAUUGAUGCUGCAUGACCC against ITGAM | 0.677
129 | AGCCUUAGACGUGCAGUUG against RPL36AP31 | -2.33
130 | AAAUCAGUGGGAAAGAUCC against DENND3 | 1.04
131 | AUAAAACUCAUCUGAGUCC against CYP11B2 | 0.754
132 | UUUAAGGCAUCAUCUAGAC against DHFR | -0.615
133 | UAAUAUCCGGUAAGAAUCC against DDB2 | -0.365

From PubChem BioAssay AID1159506 (National Center for Advancing Translational Sciences (NCATS), 2015)
